Screening results: PubChem BioAssay, National Center for Advancing Translational Sciences (NCATS)
Pf Dd2 inh = blocks in vitro growth of P. falciparum Dd2; P. falciparum Dd2 growth, SYBR Green, 72 h; Potency, µM (doses to about 28.9 µM), most hits filed as inhibitors; 120,000 compounds, 4.3% hits; active means well fitted inhibition curve with a large enough effect; further: nearly all actives have a fitted effect of over 65% in size
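Infected erythrocytes (Dd2, 0.3% parasitemia, 2.5% hematocrit final) are added to compound in RPMI-1640/Albumax II medium, grown 72 h at 37C in low oxygen, then lysed with saponin/Triton-X containing SYBR Green and read by fluorescence.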
Of the large screens only hits and unclear results are named; the others gave an inactive call; ! = not active in a repeat. The sample as a whole holds a higher share of hits than the screen did.

COCCNc1cc(N2CCN(C3CCCCC3)CC2)c2noc3c2c1C(=O)c1ccccc1-3	Pf Dd2 inh 0.89µM
O=C(c1ccc(-c2ccccc2CO)nc1)N1CCC(CCc2ccccc2)CC1	none
COc1cc(OC)cc(C2NC(=O)NC(C)=C2C(=O)N2CCNC(=O)C2)c1 (stereo not given)	none
Cc1sc2cc(C(=O)NCCN3CCOCC3)[nH]c2c1CN1CCCCC1	none
Cc1ccc(Cn2c(C3CCN(C(=O)c4ccc(C)s4)CC3)n[nH]c2=O)cc1	Pf Dd2 inh 11µM
CCOC(=O)c1ccc(N2C(=O)c3[nH]nc(-c4ccc(C)cc4)c3C2c2ccc(O)c(OCC)c2)cc1 (stereo not given)	Pf Dd2 inh 7.08µM
Cc1cccn2c(=O)c(/C=C(\C#N)c3nc4ccccc4s3)c(Oc3ccc(F)cc3)nc12	Pf Dd2 inh 3.16µM
O=C(CCC1CCCC1)N1CCCC(Cc2nc(C3CCOCC3)no2)C1 (stereo not given)	none
CC(C)N1C[C@H](O)C[C@H]1c1nnc2n1CCN(C(=O)C1CCOCC1)CC2	none
O=C(CC1N=C2c3ccccc3N=C(SCC(=O)Nc3cccc(C(F)(F)F)c3)N2C1=O)NCc1cccs1 (stereo not given)	Pf Dd2 inh 13µM
O=C(O)c1ccc(CN2CC[C@@H](c3ccc4c(c3)OCO4)[C@H](O)C2)cc1	none
CCOC(=O)c1c(C)oc2ncnc(NCCc3ccccc3)c12	none
Cn1cc(CCC(=O)NCc2ccc(Cl)cc2)c2ccccc21	none
Cc1noc(-c2cccn3c(CNC(=O)c4cccc(N(C)C)c4)nnc23)n1	Pf Dd2 inh 0.56µM
CCOc1ccc(NC(=O)CC2Nc3cccc4cccc(c34)NC2=O)cc1 (stereo not given)	none
COC(=O)c1cccc(C(=O)N2CCC(Cc3nc(-c4cnccn4)no3)CC2)c1	none
CC(C)CCNC(=O)c1nn(C)c2c1CSc1ccccc1-2	none
O=C(CCc1ccccc1)N1CCC(c2nc(C3CCOCC3)no2)C1 (stereo not given)	none
COc1ccc(OC)c(NC(=O)CSc2ccc(-c3cccs3)nn2)c1	none
COc1ccc(C(=O)N2CCC3(C2)C(=O)N(CCc2ccccc2)c2ccccc23)cc1 (stereo not given)	Pf Dd2 inh 8.9µM!
Cc1nn(-c2ccccc2)c(C)c1[C@@H]1C=C[C@@H](NC(=O)CCCC(=O)O)C1	none
CCOC(=O)N1CCN(C(=O)c2cc(Cn3nc(C)cc3C)[nH]n2)CC1	none
Cc1ccccc1-c1onc(C)c1C(=O)NCCc1ccc(F)cc1	none
COc1ccc2c(c1)OCC(C(=O)NCCNc1cc(C)ccn1)C2 (stereo not given)	none
COc1cccc(C(=O)N2CCCC(c3nn[nH]n3)C2)c1 (stereo not given)	none
Cc1cnc(C(=O)N2CCCCCC2CN2CCCC2)cn1 (stereo not given)	none
COc1cccc([C@@H]2CN(C(=O)Cc3ccc(F)cc3)C[C@H]2C(=O)O)c1OC	none
Cc1cc(C(F)(F)F)nc(CCNc2cc(C3CC(N)C3)nc(N)n2)n1 (stereo not given)	none
Cc1ccc(C2(O)CCN(C(=O)[C@@H](N)Cc3cnc[nH]3)CC2)nc1	none
Cc1sc2ccn(C)c(=O)c2c1C(=O)NC1CCN(Cc2ccccc2)CC1	none
O=C(c1ccccn1)N1CCCC(CN2CCCC2)CC1 (stereo not given)	none
COc1ncccc1-c1cnc2[nH]cc(CC(=O)Nc3ccncc3)c2c1	none
Cc1ccc(-n2c(C3CCN(C(=O)c4ccc(C#N)cc4)CC3)n[nH]c2=O)cc1	none
CCc1noc(-c2cn(C3CCN(C(=O)c4cccc(F)c4)C3)nn2)n1 (stereo not given)	none
Cn1nc2n(c1=O)CCN(C(=O)CCCc1c[nH]c3ccccc13)CC2	none
Cc1ccc(N(C)S(=O)(=O)c2ccc3[nH]c4c(c3c2)CCCC4)cc1	none
CN(C)c1cccc(C(=O)NC2CCN(c3cc(-c4ccc(Cl)cc4)[nH]n3)C2)c1 (stereo not given)	Pf Dd2 inh 7.94µM
Cc1noc2c(NCCCn3ccnc3)cc(-c3ccc(Cl)cc3)nc12	Pf Dd2 inh 4.47µM
O=C(Nc1nc2n(n1)C(c1ccc(F)cc1)C=C(c1ccccc1)N2)c1ccc(Cl)cc1 (stereo not given)	Pf Dd2 inh 10µM
CC(C)CCN1CCNC(=O)C1CC(=O)N(Cc1nccs1)C1CC1 (stereo not given)	none
COc1cccc(C(=O)NC2CCN(c3cnn(CC4CC4)c(=O)c3)CC2)c1OC	none
COc1ccc(F)cc1-c1ncc2c(n1)OCCN(c1cccc(C(F)(F)F)c1)C2=O	none
CC(C)c1csc(CN2CC[C@@H](c3ccc4c(c3)OCO4)[C@H](O)C2)n1	none
Cc1ccc(-c2nnc3ccc(Nc4cccc(N(C)C)c4)nn23)nc1	none
Cc1ncccc1C(=O)N1C[C@@H](COc2ccccc2)[C@H](C(N)=O)C1	none
COc1ccc2nc(CO[C@H]3CN(Cc4ccc(S(C)(=O)=O)cc4)C[C@H]3F)[nH]c2c1	none
